Screening data (PubChem BioAssay)
HCV inhibitor: blocks hepatitis C virus | Huh7.5.1 HCVcc-Cre infection, luciferase reporter, 44 h | Potency, µM (doses to about 41.8 µM), for inactives: at the highest dose activity change, negative = inhibition, usual class: inhibitors | 340,000 tested, 3.4% active; active means well fitted inhibition curve with a large enough effect; inconclusive means small, poorly fitted or top-dose-only effect, or another doubt; inactive means no such curve, though single readings can be large or run the other way; further: potency means the concentration at half of the fitted maximal effect
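Luciferase read-out (15 sec integration) after a 15 min room-temperature substrate step quantifies HCVcc-Cre infection. Cells, 1,000 per well, had compound added 4 h post-plating, then virus at ~0.5 moi, and were cultured 44 h.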
HCMV inh: human cytomegalovirus inhibition; HFF cells, HCMV-luciferase reporter, 72 h; hits give low values; activity change, negative = inhibition, % at 57.5 µM; 410,000 tested, 4.5% active; in the data active means activity change below about -60%; inconclusive means no clear call, values can overlap the other calls; inactive means above about -39%
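HFF cells seeded 16 h at 37C, treated with compounds, infected with luciferase-reporter HCMV at MOI 1 PFU/cell; luciferase read at 72 h post infection, normalized to buffer-only and Salinomycin controls.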
MARV entry inh: inhibitors of Marburg virus binding or cell entry; Potency, µM (series often up to 37.8 µM), without a hit: at the highest dose activity change, negative = inhibition, hits mostly inhibitors; 300,000 tested, 1.8% active; Marburg virus pseudotyped entry inhibition, cell reporter; calls by dose curve; tested in HEK293 cells; further: potency means the concentration at half of the fitted maximal effect
LASV entry inh: inhibitors of Lassa virus binding or cell entry; Lassa virus pseudotype entry inhibition, cell reporter; Potency, µM (highest dose often 37.9 µM), inactives show at the highest dose activity change, negative = inhibition, hits mostly inhibitors; 300,000 tested, 1.2% active; AID 540256; calls by dose curve; tested in HEK293 cells; further: potency means the concentration at half of the fitted maximal effect; nearly all actives have a fitted effect of over 50% in size
FMDV antiviral: blocks foot and mouth disease virus. FMDV antiviral cell-based qHTS. Potency, µM (series often up to 57.9 µM), for the others: at the highest dose activity change, negative = inhibition, most hits filed as inhibitors. 410,000 tested, 1.2% active. AID 1159524; calls by dose curve; tested in HEK293T cells; further: read-out not given here; potency means the concentration at half of the fitted maximal effect; nearly all actives have a fitted effect of over 45% in size
* hit, by the source's call; u = inconclusive; x = no result shown; ! = not active in a repeat; [ ] = dose if it differs, or a comment. Only some compounds are listed: those with a hit (about 7.9% of all), similar ones and a draw of the others. On the % scale 0 is the no-effect control and ±100 the full control effect.

SMILES	HCV inhibitor	HCMV inh	MARV entry inh	LASV entry inh	FMDV antiviral
N#CC(=C1C=CC(=NO)C(Cl)=C1)c1ccc(Cl)cc1	6%	-74*	-21%	u	-15%
COc1ccccc1NC(=O)Cn1c(=O)n(Cc2cccs2)c(=O)c2cccnc21	x	-64*	3%[46.1 µM]	x	-14%
Cc1ccc(S(=O)(=O)N(C)C)cc1NC(=S)NC(=O)C12CC3CC(CC(C3)C1)C2	16µM*	-63*	u	-17%	u
O=C(Nc1ccc2c(c1)CCC2)c1cccc(S(=O)(=O)N2CCN(c3ccccc3)CC2)c1	0.56µM*	-15	u	-2%	-6%
CCOC(=O)c1c(C)c(C(=O)NCc2ccc(Cl)cc2)c(C)n1CC	x	u	-13%[46.1 µM]	x	-10%
CN1CCN(NC(=O)c2cc(Br)ccc2Cl)CC1	19%	3	-2%[46.1 µM]	0%	-9%
COc1ccc([C@@H]2[C@H](C(=O)N3CCOCC3)CC(=O)N2C(=O)/C=C/c2ccccc2)cc1	x	-21	x	x	x
CCC(C)c1ccccc1OCCOCCN1CCCC1 (stereo not given)	8%	-31	u	18µM*	0%
O=C1CC(c2ccccc2)=Nc2ccc(Br)cc2N1	-21%	-68*	u	u	7%
Cc1cccn2c(=O)c(C(=O)NCc3cccc(F)c3)cnc12	x	-14	x	12%[46.1 µM]	8%
Cc1cc(C)cc(NC(=O)Cn2nnc(C(=O)NCc3cccs3)c2N)c1	10%	4	u	2%[46.1 µM]	18%
CN1C(=O)/C(=C/c2ccc(C(F)(F)F)cc2)Sc2ccc(C(=O)N3CCN(c4ccccn4)CC3)cc21	14µM*	u	u	21%[46.1 µM]	-3%
CCC1(C2CCN(C(=O)c3csc(C(C)=O)c3)CC2)NC(=O)N(CCc2scnc2C)C1=O (stereo not given)	x	x	x	x	6%
CC(=O)c1cc(C(=O)Nc2ccc3ccccc3c2)c(C)o1	-13%	1	5%[46.1 µM]	5%[46.1 µM]	10%
C=CCc1ccccc1OCC(O)CNC1CCCC1 (stereo not given)	-11%	0	x	x	-4%
O=C(OCc1cc([N+](=O)[O-])cc2c1OCOC2)c1ccccn1	-16%	-11	21%	-2%	-5%
COc1cc(C(=O)Nc2ccc3oc(-c4cccnc4)nc3c2)cc(OC)c1OC	u	11	u	-25%	u
CCO[C@@H]1OC(C(=O)N2CCN(Cc3ccc4c(c3)OCO4)CC2)=C[C@H](c2coc3ccccc3c2=O)[C@H]1CCCO	-25%	-89*	x	x	-29%
Cc1nn(CCc2n[nH]c(=S)n2-c2cccc(Cl)c2)c(C)c1[N+](=O)[O-]	8%	31	12%	-9%	-15%
CC(CN1CCN(C)CC1)OC(=O)c1cccc(F)c1 (stereo not given)	-6%	13	4%	-6%	8%
Nc1ncccc1OCc1cccc(C(F)(F)F)c1	u	-32	3%[46.1 µM]	u	u
CCOC(=O)c1ccc2c(c1)n(CC)c(/C=C/N(C)c1ccccc1)[n+]2CC	u	-100*	u	u	u
Cc1nnc(-c2cccc(Br)c2)c2cn(-c3ccc(Br)cc3)nc12	11µM*	-73*	u	u	u
CC(Cc1ccccc1)NCc1ccccc1O (stereo not given)	6%	-67*	-2%[46.1 µM]	22%	-9%
Cc1ccc2c(C)c(C(=O)N3CCCC(C(N)=O)C3)oc2c1C (stereo not given)	-5%	-99*	x	x	33%
SMILES	HCV inhibitor	HCMV inh	MARV entry inh	LASV entry inh	FMDV antiviral
Oc1ccc(Cc2ccc(Cl)cc2)c(O)c1	20%	-62*	-3%[46.1 µM]	-3%[46.1 µM]	-16%
CCN(CC)C(=O)c1cccc(NC(=O)c2cc(-c3ccccn3)nc3ccccc23)c1	u	4	u	-30%	-29%
COc1ccc(C(=O)c2sc3nc(C)cc(-c4cccs4)c3c2N)cc1OC	u	-61*	u	2%	u
Cc1nn(Cc2ccccc2Cl)c2sc(C(=O)Nc3ccccc3N3CCOCC3)cc12	13µM*	u	15%	5%	u
O=C(Nc1ccc(Cl)cc1)c1ccc(OCC2CCCO2)cc1 (stereo not given)	-30%	-25	u	u	7%
COc1cccc(-c2nc(CS(=O)(=O)CC(=O)NC3CCCCCC3)c(C)o2)c1	u	-14	x	x	-18%
CCCN(C)C1CN(Cc2cn(Cc3ccc(F)cc3)nn2)S(=O)(=O)C1 (stereo not given)	x	-13	x	x	-11%
COc1ccc(Cc2nnc(N/N=C/c3ccc(Br)cc3)[nH]c2=O)cc1OC	-6%	-20	x	x	1%
CCOC(=O)c1sc(Nc2nc3c(OC)cccc3s2)cc1C	10µM*	-5	u	u	-32%
O=C(O)c1cc(C(=O)O)cc(N2C(=O)c3ccccc3C2=O)c1	x	-31	x	x	x
Cc1ccc(-c2cc(C(=O)NCCCN3CCOCC3)c3ccccc3n2)cc1C	u	-92*	21%[46.1 µM]	x	16%
COc1cc(=O)n2c(c1C(=O)NCc1ccsc1)CCN(Cc1nc3ccccc3[nH]1)CC2	x	x	x	x	-4%
CC1CC(Nc2ccccc2)c2ccccc2N1C(=O)c1ccccc1F (stereo not given)	2%	-67*	x	x	u
CC(C)c1ccc(OCCCN2CCC(C(O)(c3ccccc3)c3ccccc3)CC2)cc1	x	-99*	x	x	x
c1ccc2c(SCc3cn4ccccc4n3)nncc2c1	8%	-60*	1%	6%	59%
Cc1cc([N+](=O)[O-])ccc1NC(=O)C[n+]1ccc(N(C)C)cc1	6%	-100*	-23%[46.1 µM]	-14%	-12%
CCCN1C=CC(=C2C(=O)c3ccccc3C2=O)C=C1	-6%	-98*	0.21µM*	0.21µM*	1µM*
CCCn1nc(NC(=O)c2ccco2)c2cc3cc(C)ccc3nc21	13µM*	28	x	x	4%
COc1cc(C)c(CN2C[C@H](Sc3ccccn3)C[C@H]2C(=O)N(C)C)cc1C	x	x	x	x	4%
CCOc1ccccc1NC(=O)Cn1c(=O)n(Cc2ccccc2)c(=O)c2cccnc21	x	9	14%[46.1 µM]	x	13%
Cc1cccc(CN2CCN(C(=O)CCl)CC2)c1	u	-34	u	u	35µM*
COc1ccc(CCNCc2c(OC)ccc3ccccc23)cc1	u	-15	x	x	-17%
CCOC(=O)Cc1csc(NC(=O)Cn2cnc3c2c(=O)n(C)c(=O)n3C)n1	1%	15	2%[46.1 µM]	0%	u
COc1ccc2oc(C(=O)OC(C)C(=O)N3C(C)CCCC3C)c(C)c2c1 (stereo not given)	-30%	-29	20%[46.1 µM]	u	-29%
O=C(Nc1ccc(C(=O)OCc2cc(=O)n3c4c(sc3n2)CCCC4)cc1)c1cccc(F)c1	x	-4	x	-9%[46.1 µM]	2%
O=C(Nc1nccs1)C1CC(=O)N(c2ccc(F)cc2)C1 (stereo not given)	13%	17	-2%[46.1 µM]	24%	3%
